Measurements from the supplement of paper PMC6555819.

Columns and labels:
Experiment in all cases: PBM binding z-score (relative to random genomic background probes); higher = stronger binding; sequences stand for … in GC…GCGATTGACAGCGTAGAATGAAGG
[1] = tested on: FXR:RXRa (NR concentration 270 nM, RXRa partner concentration 90 nM)
Method in brief: (§1)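 Random background probes are the reference for binding z-scores. These scores derive from regression-normalized fluorescence on custom Agilent 4×180K protein-binding microarrays incubated 1 h with ligand-free nuclear receptor dimers. Binding was detected with antibodies against each partner (one per run).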

[2] = tested on: LXRa:RXRa (NR concentration 270 nM, RXRa partner concentration 90 nM)
Method in brief: as §1

[3] = tested on: LXRa homodimer (NR concentration 270 nM)
Method in brief: as §1

[4] = tested on: LXRb:RXRa (NR concentration 270 nM, RXRa partner concentration 90 nM)
Method in brief: as §1

[5] = tested on: LXRb homodimer (NR concentration 270 nM)
Method in brief: as §1

[6] = tested on: PPARa:RXRa (NR concentration 270 nM, RXRa partner concentration 90 nM)
Method in brief: as §1

[7] = tested on: PPARg:RXRa (NR concentration 180 nM, RXRa partner concentration 90 nM)
Method in brief: as §1

[8] = tested on: PPARg:RXRa 270nM:90nM, anti-RXR (NR concentration 270 nM, RXRa partner concentration 90 nM)
Method in brief: as §1

[9] = tested on: PPARg:RXRa 30nM:10nM, anti-RXR (NR concentration 30 nM, RXRa partner concentration 10 nM)
Method in brief: as §1

[10] = tested on: PPARg:RXRa 90nM:30nM, anti-RXR (NR concentration 90 nM, RXRa partner concentration 30 nM)
Method in brief: as §1

Sequence | PBM binding z-score [1] | PBM binding z-score [2] | PBM binding z-score [3] | PBM binding z-score [4] | PBM binding z-score [5] | PBM binding z-score [6] | PBM binding z-score [7] | PBM binding z-score [8] | PBM binding z-score [9] | PBM binding z-score [10]
TCATATAGGTAACAGGTGAAAGTCGGTGTGGTAA | 0.983 | 1 | 0.422 | 1.24 | 0.411 | 3.53 | 5.3 | 6.22 | 6.28 | 6.73
CCTTACGGGTCAAGGTTATAGTACGGGTGGTACG | 6.07 | 3.88 | 0.501 | 3.24 | 0.225 | 5.17 | 4.78 | 4.77 | 1.91 | 3.37
TGTATTAGTTGAAGGGCAACCGACGAGTCCGTTT | 0.551 | 0.588 | 0.228 | 0.491 | 0.587 | 0.462 | 0.102 | 0.95 | 0.864 | 0.871
CCTACTGGGCCAAAAAGGTCTTTGATGCCGATAA | -0.753 | -0.556 | -0.512 | -0.343 | -1.15 | 0.669 | 0.196 | 1.01 | -0.425 | 0.203
GCAGCCAGGTGAAACGCAGGTAACTCAGGGTGGC | -0.375 | -0.533 | -0.628 | -0.952 | -1.52 | 0.132 | 0.166 | -0.353 | -0.793 | -0.229
GCTAGTTGGTCAGTAATAGGTCACACACCGGTCG | 1.19 | 1.72 | 1.74 | 1.77 | 0.0415 | 2.79 | 1.44 | 2.52 | 0.756 | 1.82
TCGAGTCGGTTACCAATGGGGCATTCAGCTTTCT | -0.293 | -0.101 | -0.421 | 0.26 | -0.784 | 0.0956 | -0.641 | 0.163 | 0.773 | 0.526
CAGCCTAGGTCAGGGCCAGTACAGGAGGAACGTT | 1.53 | 0.993 | -0.276 | 0.431 | -1.11 | 2.09 | 0.833 | 0.908 | -0.375 | 0.307
CAAACTAGGTCAAGAGCTCAAAGTCCGCTTCCCG | 3.7 | 2.48 | 0.129 | 1.63 | 0.0048 | 4.61 | 7.37 | 6.8 | 4.34 | 6.56
TCTTGTAGATCCAGCAGGTTAAGAAAGCCTGAGT | 0.108 | 0.186 | -0.293 | 0.284 | -0.208 | 0.342 | -0.483 | 1.03 | 2.62 | 1.84
CCTTACGGGTCACTAACAGGTTATAGCATTTGGA | 4.73 | 4.24 | 0.54 | 3.4 | 0.319 | 4.89 | 3.61 | 3.78 | 1.37 | 2.83
ACTATCAGTTGAGACGAGGGCAACCGATAGGTTG | 0.189 | 0.0109 | -0.515 | -0.348 | -0.0586 | 0.26 | 0.645 | 0.00158 | 0.149 | -0.0981
GCTGCTAGGTCAACTGATGGTCAGGTAAAGCTCG | 4.16 | 2.9 | 0.318 | 2.37 | 0.0406 | 3.7 | 2.95 | 3.33 | 0.765 | 1.9
TCTGGTTGGTCAAAGGTCACACACTCGAAATGCG | 6.33 | 5.91 | 4.59 | 5.75 | 2.86 | 6.43 | 10.3 | 9.3 | 8.98 | 10.5
CCTAGCAGGCAAGGGTCACTCAAGCATTTCGCTT | 2.9 | 2.67 | -0.242 | 2.45 | -0.627 | 3.8 | 1.77 | 3.27 | 0.737 | 2.48
CGTACAAGGTCATAGGAGGTCAGTGAAGACAGAT | 7.48 | 7.5 | 5.3 | 6.46 | 1.33 | 6.18 | 6.47 | 6.66 | 3.17 | 5.29
TCATATAGGTAATCCAGGTGAAAGTCGGCATCTA | 1.03 | 1.21 | 0.37 | 0.829 | 0.397 | 2.4 | 1.87 | 2.9 | 4.14 | 3.53
TATACAGGGTCAAAGGCCAGAGTCCGAATGTCGA | 6.58 | 6.06 | 2.35 | 4.71 | 2.55 | 5.85 | 7.34 | 7.02 | 4.84 | 6.68
GCTAGCAGGCCATTTGGCTCACTCAATGACGGGC | -0.798 | -0.75 | -0.83 | -1.31 | -1.31 | -0.645 | 0.277 | -0.576 | -0.918 | -0.656
ATACCAAGGTGATCGTGAGGTGGTTGATACTAAC | 0.375 | 0.57 | 0.0365 | -0.0432 | 0.00305 | 0.168 | 0.411 | 0.0619 | 0.226 | 0.142
ACTAGCAGGCCAAGTTTAGGTCACTCAAACAAAG | 0.818 | 0.384 | 0.281 | 0.929 | -0.282 | 1.6 | 0.288 | 0.528 | -0.151 | 0.000314
CCAGACAGGTGAGAAGGTATCTCAGCCTCGATTA | -0.148 | -0.116 | 0.0657 | -0.418 | -0.551 | 0.0664 | 0.278 | -0.0698 | -0.296 | -0.148
CCTGCTAGGTCACTGGTCAGCTAAAGCAGCTCGC | 3.06 | 2.12 | -0.0651 | 1.42 | 0.0623 | 3.29 | 3.55 | 4.04 | 1.31 | 3.18
CAAACTAGGTCAAGAGGTCAGAGTCCGCTTCCCG | 5.85 | 5.23 | 3.2 | 4.21 | 0.8 | 6.08 | 9.79 | 7.9 | 6.89 | 8.32
AGTCAAAGTTCACTAGGTAACGTATGATTCAGCT | 4.96 | 4.91 | 2.85 | 3.16 | 1.09 | 4.64 | 7.19 | 6.52 | 3 | 5.54

Sequence | PBM binding z-score [1] | PBM binding z-score [2] | PBM binding z-score [3] | PBM binding z-score [4] | PBM binding z-score [5] | PBM binding z-score [6] | PBM binding z-score [7] | PBM binding z-score [8] | PBM binding z-score [9] | PBM binding z-score [10]
CCTACTAGGCCAAAGGTCATTGATTCCAATGCTC | 5.07 | 5.49 | 4.69 | 5.36 | 1.48 | 6.66 | 12.3 | 10.5 | 11.4 | 11.8
CCTAGCAGGCCAATCTCGGTCACTCAAGGCTTGA | 0.604 | 2.68 | 0.339 | -0.0855 | -0.585 | 0.406 | -0.312 | -0.384 | -1.26 | -0.439
CAAACTAGGTCACGAAGGGTCAAAGTCGAATGAC | 7.24 | 7.09 | 4.6 | 6.6 | 1.09 | 6.41 | 10.1 | 7.95 | 7.11 | 8.2
CGAACTAGGTCATTTACAGGACAGTGAATAGTAA | 4.33 | 3.3 | 1.29 | 2.69 | 0.887 | 4.56 | 6.79 | 6.09 | 3.53 | 5.66
CGAACTAGGTCAGAACAGGACAGTGAAGGATGAT | 1.69 | 0.689 | -0.0376 | 0.189 | -0.174 | 2.78 | 4.94 | 4.45 | 1.53 | 3.44
TCTAGTAGTTGATTAGGGCAACCGAAACAGCGGA | 0.323 | 0.0277 | -0.246 | 0.0544 | -0.448 | 0.658 | 0.17 | 1.41 | 2.74 | 2.06
GCATATAGGTAATACAAGGTGAAAGTGCGATTGT | 1.29 | 2.52 | 0.475 | 0.725 | -0.0302 | 2.26 | 1.96 | 2.57 | 1.04 | 2
CCTGACAGGTGAGAAGGTAACTCAGCCTCGATTA | -0.00915 | 0.102 | -0.219 | -0.0265 | -0.779 | 0.763 | 0.404 | 0.701 | -0.205 | 0.257
GGAACGAGGGCAACGTTGATAGCATCTGTCGACG | 0.32 | 0.21 | -0.371 | 0.0442 | -0.855 | 1.59 | 1.9 | 1.95 | 0.134 | 1.2
GCTGCTAGGTCAACTGATGGTCAGCCAAAGCTCG | 3.81 | 3.1 | 0.159 | 2.08 | 0.187 | 3.65 | 2.88 | 2.91 | 0.226 | 1.68
CAAACTAGGTCACCGGAAGGTCGAAGTCCGCATG | 4.63 | 4.34 | 1.21 | 3.06 | 0.673 | 5.6 | 9.2 | 7.5 | 5.41 | 7.33
TCGAATAGGTTACCAATGGGGCATTCAGCTTTCT | 0.65 | 2.61 | -0.377 | 2 | -0.392 | 1.87 | 0.255 | 1.75 | 2.94 | 2.43
AATACCGGGTCATCGTAGGCCAGAGTACGCACAG | 6.17 | 5.51 | 1.68 | 3.93 | 0.968 | 5.4 | 5.83 | 5.07 | 2.01 | 3.89
GCTAGAAGGCCATTTGGGTCACTCAATGACGGGC | 0.421 | 0.146 | -0.572 | 0.474 | -0.706 | 1.49 | 0.807 | 0.44 | -0.268 | -0.245
CCAGACAGGTGAAAGGTGACTCAGTCTGGTACGC | 1.34 | 1.27 | -0.086 | 1.33 | -0.308 | 4.15 | 6.88 | 6.76 | 5.26 | 7.19
CGTCCGAGGTCAGAGAGGTCAGTGAATGCCGAGT | 6.42 | 5.78 | 3.42 | 5.43 | 0.406 | 5.62 | 4.63 | 5.26 | 2 | 4.02
CTACCAAGGTGAACAAGGCCGTTGATTACTATTC | 0.303 | 0.209 | -0.224 | 0.646 | -0.622 | 1.25 | 0.647 | 0.527 | -0.248 | 0.152
AGAATGAGGTTATACGTAGATCAGCGAAGAAAGT | 1.93 | 1.66 | -0.0526 | 1.22 | -0.284 | 3.27 | 1.91 | 1.88 | 0.445 | 1.21
TCTCGGAGGACACGAAGGTCAGGGCTTTCCAGAG | 1.55 | 1.29 | 0.139 | 1.17 | -0.91 | 2.13 | 0.576 | 1.75 | 2.15 | 1.9
TAGCCTAGGTCAGATCGGGCCGGTATACGCTATA | 1.49 | 0.768 | -0.645 | 0.506 | -0.232 | 1.27 | 0.615 | 0.655 | -0.199 | 0.0642
TCTTGTAGATCAAGCAGGTTAACAAAGCCTGAGT | 0.489 | 0.545 | 0.00608 | 0.81 | -0.426 | 0.99 | -0.0763 | 1.23 | 2.44 | 2.04
CCTAGCAGGCCAGGCTCACTCAAGCATTTCGCTT | -0.543 | -0.545 | -0.346 | -0.706 | -0.617 | -0.794 | -0.439 | -0.638 | -1.13 | -0.853
GCTCGGAGGACACGGTCAGAGCTTTGTCCGTAGA | -0.337 | -0.705 | -0.568 | -0.918 | -1.3 | -0.523 | -0.859 | -0.893 | -1.3 | -1.06
TAGCCTAGGTCATGCGGGCCGGTATAGTGTCGGC | 4.25 | 3.22 | 0.206 | 1.43 | -0.202 | 3.19 | 1.89 | 2.45 | 0.149 | 1.79
